# Laboratory results: PubChem BioAssay AID1347165 (National Center for Advancing Translational Sciences (NCATS), 2019)
# Screen size: about 220,000 compounds; about 5,700 (2.6%) were called active. About 18% were inconclusive and are not listed. Calls follow the shape of the dose curve; as a rule, active = well fitted inhibition curve with a large enough effect; inconclusive = small, poorly fitted or top-dose-only effect; inactive = no such curve, though single readings can be large or run the other way. For the sample, actives were picked, then their nearest neighbours and some compounds at random.
# Target: Lysine-specific demethylase 5B (Homo sapiens) (UniProt Q9UGL1)
# Experiment: Primary screen for KDM5B Histone Demethylases FDH-coupled qHTS; also: nearly all actives have a fitted effect of over 70% in size; as to activity change, negative = inhibition: 0% is about no effect
# Conditions: FDH-coupled NADH fluorescence (FDH is formaldehyde dehydrogenase); series mostly up to 57.7 µM; activity change, negative = inhibition: at the top concentration
# Summary of the method: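 Here, H3K4me3 peptide (12.5 µM in substrate mix) is demethylated by KDM5BΔAP, 200 nM final, after 10 min compound exposure. Formaldehyde product is coupled through FDH (0.25 U/mL in mix) to NADH fluorescence; 30-min ΔRFU feeds dose-response curves.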
# Potency is read from the fitted curve at half-maximal effect.
# Sequence of Lysine-specific demethylase 5B (Homo sapiens) (Q9UGL1 whole entry, looked up): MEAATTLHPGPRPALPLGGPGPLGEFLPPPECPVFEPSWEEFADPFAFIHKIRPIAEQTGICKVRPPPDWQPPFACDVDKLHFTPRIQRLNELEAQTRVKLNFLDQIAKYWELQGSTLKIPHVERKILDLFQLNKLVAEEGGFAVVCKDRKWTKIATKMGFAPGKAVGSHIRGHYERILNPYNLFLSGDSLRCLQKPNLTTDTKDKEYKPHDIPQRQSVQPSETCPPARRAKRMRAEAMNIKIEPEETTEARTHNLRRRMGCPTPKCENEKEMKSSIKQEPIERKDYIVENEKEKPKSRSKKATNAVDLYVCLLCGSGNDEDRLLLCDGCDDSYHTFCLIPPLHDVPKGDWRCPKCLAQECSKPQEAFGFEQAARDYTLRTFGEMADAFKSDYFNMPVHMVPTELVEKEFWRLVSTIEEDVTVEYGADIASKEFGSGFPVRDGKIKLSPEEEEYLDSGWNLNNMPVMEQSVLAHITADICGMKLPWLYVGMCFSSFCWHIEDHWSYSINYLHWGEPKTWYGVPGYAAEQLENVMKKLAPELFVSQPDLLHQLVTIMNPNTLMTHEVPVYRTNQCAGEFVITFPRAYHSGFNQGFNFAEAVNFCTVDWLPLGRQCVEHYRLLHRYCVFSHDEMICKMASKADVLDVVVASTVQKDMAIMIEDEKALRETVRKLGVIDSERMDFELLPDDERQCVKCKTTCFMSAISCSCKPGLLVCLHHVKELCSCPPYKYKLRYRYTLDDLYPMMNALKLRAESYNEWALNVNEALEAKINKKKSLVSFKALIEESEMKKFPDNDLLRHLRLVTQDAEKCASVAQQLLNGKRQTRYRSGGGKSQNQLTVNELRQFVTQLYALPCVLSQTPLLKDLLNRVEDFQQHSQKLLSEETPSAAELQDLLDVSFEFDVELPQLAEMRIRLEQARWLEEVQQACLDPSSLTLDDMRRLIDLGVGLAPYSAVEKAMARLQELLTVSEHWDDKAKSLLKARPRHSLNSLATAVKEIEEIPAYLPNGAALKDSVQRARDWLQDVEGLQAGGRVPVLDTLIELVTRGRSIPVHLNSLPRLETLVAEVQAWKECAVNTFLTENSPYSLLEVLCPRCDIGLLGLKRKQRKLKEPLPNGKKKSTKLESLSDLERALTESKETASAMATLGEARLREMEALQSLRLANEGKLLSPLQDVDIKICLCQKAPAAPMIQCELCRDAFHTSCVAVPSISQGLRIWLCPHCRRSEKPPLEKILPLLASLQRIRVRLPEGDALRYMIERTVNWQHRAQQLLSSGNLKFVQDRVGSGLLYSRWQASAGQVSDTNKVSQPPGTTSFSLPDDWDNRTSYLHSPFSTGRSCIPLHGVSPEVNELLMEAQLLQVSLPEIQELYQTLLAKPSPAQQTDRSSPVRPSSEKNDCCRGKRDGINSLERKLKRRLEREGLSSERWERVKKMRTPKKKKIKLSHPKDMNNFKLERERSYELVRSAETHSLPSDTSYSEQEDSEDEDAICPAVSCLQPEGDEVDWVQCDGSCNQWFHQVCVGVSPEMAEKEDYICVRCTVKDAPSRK
Structure (SMILES),"activity change, negative = inhibition",Potency
CCOc1ccc(NC(=O)CSc2nc3c(c(=O)[nH]2)CN(Cc2ccc(Cl)cc2)CC3)cc1,-4.81% (inactive),
OCc1cccc(-c2cc(C3=CCOCC3)c3cncn3c2)c1,,31.6 µM (active)
N#Cc1cccc(Cn2c(=O)c3c(ncn3C3CCCC3)n(Cc3ccccc3)c2=O)c1,6.91% (inactive),
Cc1ccc2ncc([N+](=O)[O-])cc2c1,24.2% (inactive),
CNC(=O)[C@@H]1CN(C(=O)Cc2cccnc2)C[C@H]1COC,-8.75% (inactive),
Cc1cccc(N2CCN(C(=O)c3cc4n(n3)CC(c3ccc(Cl)cc3)OC4)CC2)c1 (configuration not stated),-37.5% (inactive),
COc1cccc(C(=O)Oc2ccc(C)cc2C(=O)/C=C/c2ccc(F)cc2)c1,-3.94% (inactive),
CCNCc1ccccc1C(F)(F)F,3.63% (inactive),
Cn1cc(C(=O)N2CCN(C(=O)Cc3ccccc3)CC2)c2ccccc21,10.9% (inactive),
O=C1CCN(C(=O)c2nccc3ccccc23)CCOCCN1,-7.83% (inactive),
COc1ccc2c(c1)C=C(C(=O)NCc1cc(Br)ccc1OC)CO2,-23.2% (inactive),
Cc1noc(-c2cccn3c(CNC(=O)c4ccco4)nnc23)n1,,28.2 µM (active)
O=C(NCc1ccccn1)C1c2ccccc2C(=O)N(C2CCCC2)C12CCCC2 (configuration not stated),22.4% (inactive),
CN(C)C[C@@H]1CN(Cc2ccccn2)C[C@H]1NC(=O)c1ccc2cc[nH]c2c1,,28.2 µM (active)
CCCn1nc(C(=O)NCc2ccc(OC)cc2)c2ccccc2c1=O,7.93% (inactive),
COc1ccc(S(=O)(=O)NCCc2noc(-c3ccncc3)n2)cc1,13.7% (inactive),
Cc1cc(C)cc(C(=O)NC2CCN(c3cnn(C)c(=O)c3)CC2)c1,-4.03% (inactive),
COc1ccc(-c2noc3ncnc(N4CCC(C(=O)NCCN5CCCCC5)CC4)c23)cc1,14.7% (inactive),
c1coc(-c2nc(-c3cccs3)no2)c1,-16% (inactive),
O=C([C@@H]1C[C@H](c2ccc(F)cc2)N([S+](=O)([O-])C2CC2)C1)N1CCN(c2ccccn2)CC1,,20 µM (active)
NC(=O)c1ccc(NC(=O)C2(Cc3nc4ccccc4s3)CCCCC2)cc1,-20.3% (inactive),
Cc1noc(C)c1-c1cc(-c2cncnc2)cn2cncc12,-16.6% [at 115 µM] (inactive),

Structure (SMILES),"activity change, negative = inhibition",Potency
O=C(CN1N=C(c2ccccc2F)c2cc(Cl)ccc2S1(=O)=O)Nc1cc(F)ccc1F,1.12% (inactive),
Cc1ccc(CNC(=O)c2cccc3cccnc23)cc1,-7.49% (inactive),
O=C(/C=C/c1ccc(-c2cc(Cl)ccc2Cl)o1)c1ccc(F)cc1,-4.81% (inactive),
CC(CC#N)NC(=O)c1cc2ccccc2cc1NC(=O)OC(C)(C)C (configuration not stated),40.3% (inactive),
O=S(=O)(NCCc1cn2ccccc2n1)c1cc(Cl)ccc1Cl,19.3% (inactive),
CC(NC(=O)c1ccc2c(c1)CCCC2)c1ccccc1 (configuration not stated),,inactive
COc1ccc(OCC2(C)COc3ccc(C(=O)NC4CCOCC4)cc3N2)cc1 (configuration not stated),,25.1 µM (active)
Cc1nc2cc(C(=O)Nc3ccc(N(C)C)cc3)ccc2n1-c1ccccc1,4.6% (inactive),
CN(C)C(=O)c1cccc(NCC(=O)NC(=O)NCc2ccccc2)c1,0.332% (inactive),
O=C(NC(=S)NC1CCCCC1)c1ccc(Cl)cc1,-10.9% (inactive),
CCN(CC)Cc1ccc(CNC(=O)C2CCN(c3nc4ccccc4o3)CC2)cc1,-10.5% (inactive),
CCOc1ccc(CN(C)CC(O)COc2ccc(C)cc2C)cc1OC (configuration not stated),-21.4% (inactive),
N#Cc1nc(/C=C/c2ccc(F)cc2)oc1NC1CCCCC1,-163% (inactive),
CCCS(=O)(=O)N1CCC(Cc2nc(-c3cccnc3)n[nH]2)C1 (configuration not stated),-11.3% (inactive),
Cc1nn2c(c1-c1ccccc1N1CCCC1)N(C(=O)c1ccn(C)n1)CCC2,,7.94 µM (active)
O=C(CSc1ncnc2sc3c(c12)CCCC3)Nc1ccc(F)cc1,8.22% (inactive),
CC(=O)Oc1ccc(C(=O)Nc2ccc(O)c(-c3nc4ccccc4o3)c2)cc1,1.74% (inactive),
CC(=O)NC1(C)CN(Cc2ccc(-c3ccc4c(ccn4C)c3)s2)C1,,35.5 µM (active)
CN(C)CCNC(=O)c1nc2nc(-c3ccccc3)c(-c3cccc(F)c3)cc2n1C,-5860% [at 86.2 µM] (inactive),
CC(C)CC(=O)N1CCC(c2noc(-c3cnccn3)n2)C1 (configuration not stated),-1.65% (inactive),
Nc1nc(CCCNC(=O)C2NCCc3[nH]cnc32)cs1 (configuration not stated),,25.1 µM (active)
Cc1ccccc1CN1Cc2nc(NCc3ccncc3)ccc2OCC1=O,,35.5 µM (active)

Structure (SMILES),"activity change, negative = inhibition",Potency
CN1[C@@H](CCC(=O)N2CCN(c3ccccc3)CC2)CNC(=O)[C@H]2NCC[C@H]21,1.01% [at 86.2 µM] (inactive),
COc1ccc(CNC(=O)c2noc(-c3ccc(F)cc3)n2)cc1,-17.9% (inactive),
CC1CCCN(CC(=O)Nc2oc3ccccc3c(=O)c2-c2ccc(F)cc2)C1 (configuration not stated),-1.49% (inactive),
N#Cc1nc(C2CC2)oc1N1CCN(Cc2c(F)cccc2Cl)CC1,12.1% (inactive),
COc1ccc2nc(SCC(=O)Nc3ncccn3)[nH]c2c1,10.3% (inactive),
COc1cccc(C2Cn3nnc(-c4nc(-c5ccccc5F)no4)c3CO2)c1 (configuration not stated),-14% (inactive),
c1ccc(-c2nc(CN3CCCC3c3cccs3)co2)cc1 (configuration not stated),-18.7% (inactive),
O=C(NCc1ccc2c(c1)OCO2)c1noc(-c2ccc(F)cc2)n1,7.84% (inactive),
Clc1ccccc1C1(c2ccnc(NCCn3cccn3)n2)CCNCC1,,28.2 µM (active)
C=CCOC(=O)Nc1nc2c(s1)C[C@@H]1[C@](C)(CO)[C@H](O)CC[C@@]1(C)[C@@H]2CC(=O)N(CC)CC,1.16% (inactive),
CC(C)NC(=O)Nc1cccc(C(=O)Nc2cccc(Cl)c2)c1,-1.45% (inactive),
CCOc1cc(C)c(Cl)cc1S(=O)(=O)N1CCCCC1C (configuration not stated),-1.68% (inactive),
Cc1noc(C)c1-c1nccc2c(=O)cc(N3CCOCC3)oc12,,39.8 µM (active)
Cc1ccccc1C(=O)NCc1nnc2ccc(-c3ccccc3)nn12,,31.6 µM (active)
COc1cc(CNCC(O)c2ccccc2)ccc1Oc1nnnn1-c1ccccc1 (configuration not stated),22.5% (inactive),
CCC(C)C(NC(=O)NCc1ccc(C)cc1)C(=O)O (configuration not stated),23.5% (inactive),
Cc1ccc(NC(=O)c2cn3c4c(ccc(Cl)c4c2=O)OC(C)C3)cc1C (configuration not stated),-4.86% (inactive),
C/C(=C\c1ccc([N+](=O)[O-])cc1)C(=O)c1ccccc1,21.4% (inactive),
COc1ccc(-c2noc(-c3cccn3CC(=O)Nc3cc(Cl)ccc3OC)n2)cc1F,27.2% (inactive),
O=S(=O)(CCSc1nnc(-c2ccccc2)o1)c1ccc(Br)cc1,3.11% (inactive),
O=C(NCC(=O)N1CCCC(C(F)(F)F)C1)c1ccccc1F (configuration not stated),9.21% (inactive),
CCNC(=O)NC(=O)C(C)OC(=O)c1ccc(C(=O)OC)cc1 (configuration not stated),8.54% (inactive),

Structure (SMILES),"activity change, negative = inhibition",Potency
CC(C)NC(=O)Cc1cccs1,18% (inactive),
CC(=O)N1CCN(Cc2cc(F)ccc2Cl)CC(O)C1 (configuration not stated),-20.1% (inactive),
Cc1nc(CNC(=O)[C@H]2CCC[C@@H](O)C2)nc2c1CCCC2,-18.8% (inactive),
Cc1cc2oc(=O)cc(CN3CCN(CCc4ccncc4)CC3)c2cc1C,-2.75% (inactive),
O=C1c2cc(N3CCOCC3)nc(-c3cccnc3)c2CN1C1COC1,,31.6 µM (active)
O=C1CC(c2noc(-c3ccc(F)c(Cl)c3)n2)CN1c1ccc(F)cc1 (configuration not stated),-32.5% (inactive),
CN=c1scc(-c2cccs2)n1/N=C/c1cccs1,4.26% (inactive),
CC[C@H](C)NC(=O)c1ccc2nc(-c3ccc(C)cc3)cc(OC)c2c1,-11.5% (inactive),
CC(Sc1nc(N)cc(N)n1)C(=O)c1ccc(Cl)cc1 (configuration not stated),8.79% (inactive),
CN(C)c1ccc(C(=O)/C=C/c2ccncc2)cc1,-12.3% (inactive),
COc1cccc(CN2Cc3nc(Nc4cccc(F)c4)ccc3OCC2=O)c1,,28.2 µM (active)
Cc1ccc(C)c(C(NC(=O)c2ccccc2C)c2cccnc2)c1 (configuration not stated),22.8% (inactive),
CNC(=O)[C@@H]1CN(C(=O)c2n[nH]c3ccccc23)C[C@H]1COC,-15.7% (inactive),
O=C(c1cccc2[nH]ccc12)N1CCC2(CC1)N=C(c1cccc(Br)c1)NO2,,28.2 µM (active)
CCCCN(CCCC)c1cccc(-c2cccc(N(CCCC)CCCC)c2)c1,-27.3% (inactive),
Cc1ccc(-n2nnnc2CNC(=O)c2ccccc2C)cc1C,-3.81% (inactive),
O=C(c1ccoc1)N1CCCN(C(=O)C2COc3ccccc3C2)CC1 (configuration not stated),-12.2% (inactive),
CCc1noc(-c2cn(C3CCN(C(=O)c4cccc(OC)c4)C3)nn2)n1 (configuration not stated),-12.9% (inactive),
COc1ccc(-c2cc(N3CCC(NC(=O)c4ccc5c(c4)OCO5)CC3)n[nH]2)cc1,-11.3% (inactive),
Cc1ccc(-n2nnnc2SCc2nc3ccsc3c(=O)[nH]2)c(C)c1,0.7% (inactive),
COc1cccc(C(=O)Oc2ccc(C3(c4ccc(OC(=O)c5cccc(OC)c5)cc4)OC(=O)c4ccccc43)cc2)c1,15.9% (inactive),
N#Cc1cc2c(nc1SCC(=O)NCCc1ccccc1)CCCC2,0.324% (inactive),

Structure (SMILES),"activity change, negative = inhibition",Potency
O=C(CSc1nnc2ccc(-c3ccncc3)nn12)N1CCCCC1,20.2% (inactive),
O=C(CN1CCN(Cc2ccc(Cl)cc2)C1=O)NCc1ccc(F)cc1,-11.5% (inactive),
N#CCc1ccc(OCC(O)Cn2cnc3ccc(Cl)cc3c2=O)cc1 (configuration not stated),4.38% (inactive),
O=C(NC1CCN(Cc2ccc(F)c(F)c2)CC1)c1ccc2nccn2c1,,28.2 µM (active)
Cc1cccc(NC(=O)CSCC(=O)Nc2nnc(C3CC3)s2)c1,-10.8% (inactive),
CCOC(=O)COn1c(=O)c(-c2ccc(OCC)cc2)[n+]([O-])c2ccccc21,-7.54% (inactive),
COc1ccc(CNC(=O)C2CCCC2)cc1,7.63% (inactive),
N#Cc1ccc(OCC(O)CNCCC2=CCCCC2)cc1 (configuration not stated),23.8% (inactive),
CC(C)CC(=O)N1CCCN(c2nnc3ccccn23)CC1,,25.1 µM (active)
N#CCCN1CCN(C(=O)c2cn3ccnc(-c4ccccc4)c3n2)CC1,-13.1% (inactive),
CN(C)CCN(Cc1ccc(Cl)cc1)C(=O)c1ccncc1,-6.95% (inactive),
Cc1cccnc1C(=O)N[C@@H]1CN(c2ncccn2)C[C@H]1CO,,20 µM (active)
CC(=O)c1ccc(N2CCN(C(=O)CCNC(=O)Cn3ccc4ccccc4c3=O)CC2)cc1,-4.99% (inactive),
CC(C)(C)C(=O)Cn1ccn2nc3c(c2c1=O)CCCC3,-24% (inactive),
COc1ccc(-c2nc3ccc(C(=O)NCc4ccc(C)cc4)cc3nc2-c2ccc(OC)cc2)cc1,-187% (inactive),
CC(NC(=O)/C=C/c1ccsc1)C1CCCO1 (configuration not stated),22.6% (inactive),
CSc1ccc(CCNc2nc(-c3ccccc3F)no2)cc1,7.2% (inactive),
Cc1cn2nc(C(=O)NC3CCCC3)cc2c(N2CCSCC2)n1,,28.2 µM (active)
O=C(CCc1ncc(-c2ccccc2)o1)Nc1nc2ccccc2s1,2.21% (inactive),
